# Measurements from PubChem BioAssay (NCATS).
# Values without a mark were called inactive. Results filed as inconclusive are left out. Activity calls are given as the source filed them. Unless noted, the call rests on the fitted dose curve; in most records, active means well fitted curve in the direction sought with a large enough effect; inconclusive means small, poorly fitted or top-dose-only effect, or another doubt; inactive means no such curve, though single readings can be large; an effect the other way counts as inactive or inconclusive.
# How the values were obtained:
# [1] = biological target: Lysosomal acid glucosylceramidase (Homo sapiens) (UniProt P04062); assay: Glucocerebrosidase-p2 (AID 348; in the data active means potency below about 10 µM; further: potency means the concentration at half of the fitted maximal effect); settings: purified GBA, blue fluorogenic substrate, 40 min
# In short: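 Compounds titrated from 0.6 nM upwards against 0.2 nM enzyme in pH 5.9 citric acid/KH2PO4, taurocholate, tween-20; blue fluorogenic substrate 80 uM, 40 min room temperature, stopped and read Ex 365/Em 440 for AC50.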
# [2] = AP1 Signaling Pathway (AID 357; active means well fitted curve in either direction with a large enough effect, not every such curve was filed as active;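 further: ME-180 reporter cells stimulated with EGF at its EC50 level; on the % scale 0 is the no-effect control and ±100 the full control effect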); settings: ME-180 AP-1-bla reporter, EGF-induced, beta-lactamase ratio, 5 h; at 7.69 µM (top of the series) unless noted
# In short: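 AP-1-bla ME-180 cells, Opti-MEM + 0.5% dialyzed FBS, plated overnight 37 °C. Cpd titration + EC50 EGF, 5 h 37 °C. CCF4 2.5 h RT; ex 405, em 460/530 ratio → %activity, AC50.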
# [3] = biological target: Cytochrome P450 1A2 (Homo sapiens) (UniProt P05177); assay: p450-cyp1a2 (AID 410; calls by dose curve; further: potency means the concentration at half of the fitted maximal effect); settings: recombinant CYP1A2, luciferin-ME demethylation, luminescence; series mostly up to 57 µM
# In short: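 20nM CYP1A2 with 100uM Luciferin-ME (at Km) in 100mM KPO4; compound preincubated 10 min, NADPH regeneration added, 60 min at room temperature. Luciferin quantified by luminescence after detection reagent; normalized to 57 uM furafylline.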
# [4] = Stat Signaling Pathway (AID 446; active means well fitted curve in either direction with a large enough effect, not every such curve was filed as active;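 further: ME-180 cervical cancer cells given 40 pM IL-6 alongside compound; SIE-controlled beta-lactamase reporter measured as 460/530 nm FRET emission ratio; on the % scale 0 is the no-effect control and ±100 the full control effect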); settings: ME-180 SIE beta-lactamase reporter, IL-6 stimulated, 5 h; at 7.69 µM (top of the series) unless noted
# In short: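 ME-180 SIE-bla cells; overnight plating; cpd + IL-6 40 pM, 5 h, 37 C; LiveBLAzer 2.5 h RT; 460/530 nm emission ratio. Normalized to 300 pM IL-6 and 125 nM JAK inhibitor controls.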
# [5] = biological target: Glucocorticoid receptor (Homo sapiens) (UniProt P04150); assay: GR-GFP Redistribution (AID 450;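 active means compounds whose dose series gives a full or clear partial fitted curve of increased nuclear translocation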; further: potency means the concentration at half of the fitted maximal effect); settings: U2OS GR-GFP nuclear translocation, laser cytometry, 2 h
# [6] = biological target: Glucocorticoid receptor (Homo sapiens) (UniProt P04150); assay: GR-EFC Redistribution (AID 451; calls by dose curve; further: potency means the concentration at half of the fitted maximal effect); settings: CHO-K1 GR-EFC translocation, beta-gal luminescence, 2 h
# In short: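 Translocation of GR-ED fusion to nuclear EA restores b-gal, read by luminescence after 1 h room-temperature detection. Engineered CHO-K1 biosensor cells, 1,000/well, exposed 2 h at 37 C to titrations up to 46 uM final.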
# [7] = biological target: Mitogen-activated protein kinase 10 (Mus musculus) (UniProt Q61831); assay: JNK3 AlphaScreen Assay (AID 530; active means well fitted curve in either direction with a large enough effect, not every such curve was filed as active;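 further: kinase came from lysate of stimulated human HepG2 cells; signal reports phosphorylation of biotinylated GST-cJun 1-79 at Ser73 with 10 µM ATP; on the % scale 0 is the no-effect control and ±100 the full control effect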); settings: JNK3 lysate, c-Jun phosphorylation; series mostly up to 57.1 µM
# In short: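 Compound titrations were preincubated 15 minutes at room temperature with substrate, antibody and pre-activated JNK3-containing HepG2 lysate. Reactions were started with 10 uM ATP and stopped with EDTA-containing bead buffer for AlphaScreen detection.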
# [8] = biological target: Cytochrome P450 3A4 (Homo sapiens) (UniProt P08684); assay: qHTS Assay for Activators of Cytochrome P450 3A4 (AID 885); settings: recombinant CYP3A4, Luciferin-PPXE luminescence, 60 min; series mostly up to 57.1 µM; further: nearly all actives have a fitted effect of over 65% in size
# In short: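 20nM CYP3A4 + 25uM Luciferin-PPXE (=KM), 200mM KPO4; cpd 10 min RT; NADPH regen, 60 min RT; stop w/ detection buffer, 20 min; luminescence. Normalized to 57 uM ketoconazole.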
# [9] = biological target: Cytochrome P450 2D6 (Homo sapiens) (UniProt P10635); assay: qHTS Assay for Inhibitors and Substrates of Cytochrome P450 2D6 (AID 891); settings: recombinant CYP2D6, luciferin-ME EGE luminescence; series mostly up to 57.1 µM; further: potency means the concentration at half of the fitted maximal effect; nearly all actives have a fitted effect of over 60% in size
# In short: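 Human CYP2D6 (5 nM) with 30 uM Luciferin-ME EGE (at Km) in 100 mM KPO4, compound preincubated 10 min, then NADPH regeneration system for 60 min at room temperature. Luciferin read by luminescence; normalized to 1.43 uM quinidine.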
# [10] = biological target: Dual specificity protein kinase CLK4 (Homo sapiens) (UniProt Q9HAZ1); assay: qHTS Assay for Inhibitors of CDC-like Kinase 4 (ADP-Glo Assay) (AID 1771); settings: recombinant CLK4, ADP-Glo luminescence; series mostly up to 80 µM; further: potency means the concentration at half of the fitted maximal effect; nearly all actives have a fitted effect of over 70% in size
# In short: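 25 nM Clk4 with 100 uM RS repeat peptide and 1 uM ATP (final) in buffer with 2 mM MgCl2, 0.5 mM EGTA, 2.5 mM DTT, 0.01% Triton X-100; 1 h at room temperature; ADP-Glo luminescence for ADP formed.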
# [11] = Primary qHTS for small molecule stabilizers of the endoplasmic reticulum resident proteome: Secreted ER Calcium Modulated Protein (SERCaMP) assay (AID 1508630); settings: SH-SY5Y GLuc-SERCaMP (Gaussia luciferase released on ER calcium loss) secretion, thapsigargin, luminescence; series mostly up to 38.4 µM; further: on the % scale 0 is the no-effect control and ±100 the full control effect
# In short: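 GLuc-SERCaMP-expressing SH-SY5Y cells, pretreated 16 h with compound, are challenged with thapsigargin to empty ER calcium stores; after 4 h, coelenterazine is added directly to the medium and luminescence is imaged.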
# [12] = NFAT Signaling Pathway (AID 444; active means well fitted curve in either direction with a large enough effect, not every such curve was filed as active); settings: Jurkat NFAT-bla M1, carbachol, beta-lactamase ratio, 5 h; at 7.69 µM (top of the series) unless noted
# In short: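 Read-out: CCF4 FRET ratio (460 nm/530 nm) after 1 h RT dye loading, used for %activity and AC50 from titration series. Cells: Jurkat NFAT-β-lactamase/M1 line, treated with compound plus 1 uM carbachol for 5 h, 37 °C.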
# [13] = biological target: 3',5'-cyclic-AMP phosphodiesterase 4B (Homo sapiens) (UniProt Q07343); assay: qHTS Assay for Inhibitors of PDE-IV (AID 607; active means well fitted activation curve with a large enough effect in the main read-out, with a control signal flat, not every such curve was filed as active; further: potency means the concentration at half of the fitted maximal effect); settings: HEK293 ACTOne CNG channel cells, membrane potential fluorescence; series mostly up to 22.9 µM
# In short: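 ACTOne HEK293 cells carry a modified cAMP-gated CNG channel and express endogenous PDE4; plated 1000 cells/well, compounds up to 22.9 uM final. Membrane-potential dye fluorescence (ex 535/em 590) was read; parental cells received 10 uM forskolin + 100 uM RO 20-1724.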
# [14] = biological target: Cytochrome P450 2C9 (Homo sapiens) (UniProt P11712); assay: qHTS Assay for Inhibitors and Substrates of Cytochrome P450 2C9 (AID 883); settings: recombinant CYP2C9, luciferin-H luminescence, 60 min; series mostly up to 57.1 µM; further: on the % scale 0 is the no-effect control and ±100 the full control effect; nearly all actives have a fitted effect of over 60% in size
# In short: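 Luminescent read-out of deoxyluciferin hydroxylation, normalized to 57uM sulphaphenazole (AC100). Reaction: 10nM enzyme, 100uM Luciferin-H (equal to KM), 25mM KPO4, 10 min compound preincubation, then 60 min with NADPH regeneration, both at 37C.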
# [15] = qHTS Assay for Identification of Small Molecule Agonists for Hypoxia Response Element Signaling Pathway (AID 914; active means well fitted activation curve with a large enough effect in the signal ratio, with a control signal flat, not every such curve was filed as active; the % refers to the signal ratio; further: % of control where 0% means no effect); settings: ME-180 (cervical carcinoma) HRE-bla reporter, beta-lactamase ratio, CoCl2, 17 h; activation: active compounds read high
# In short: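 Read-out: CCF4 FRET ratio of 460nm to 530nm emission (excitation 405nm) after 2.5 hours at room temperature, taken from HRE-bla ME-180 cells that had been exposed to compound and EC50 CoCl2 for 17 hours.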
# [16] = biological target: Ubiquitin carboxyl-terminal hydrolase 1 (Homo sapiens) (UniProt O94782); assay: Inhibitors of USP1/UAF1: Pilot qHTS (AID 504865); settings: purified USP1/UAF1, Ub-rhodamine cleavage fluorescence; series mostly up to 54.9 µM;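 further: rhodamine fluorescence freed from ubiquitin-rhodamine substrate followed over time; top concentration of the series differs between compounds; on the % scale 0 is the no-effect control and ±100 the full control effect; nearly all actives have a fitted effect of over 35% in size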
# In short: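 Kinetic fluorescence assay: 1nM USP1/UAF1, 15 min compound preincubation, then 150nM Ub-Rho; 480/540 nm.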
# [17] = biological target: Cytochrome P450 3A4 (Homo sapiens) (UniProt P08684); assay: qHTS Assay for Inhibitors and Substrates of Cytochrome P450 3A4 (AID 884); settings: recombinant CYP3A4, Luciferin-PPXE luminescence; series mostly up to 57.1 µM; further: potency means the concentration at half of the fitted maximal effect; nearly all actives have a fitted effect of over 50% in size
# In short: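 20 nM human CYP3A4 with 25 uM Luciferin-PPXE (at KM) in 200 mM KPO4, preincubated 10 min with compound; NADPH regeneration started a 60 min RT reaction. Luciferin detected by luminescence, normalized to 57 uM ketoconazole as full inhibition.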
# [18] = biological target: Cytochrome P450 2C19 (Homo sapiens) (UniProt P33261); assay: qHTS Assay for Inhibitors and Substrates of Cytochrome P450 2C19 (AID 899); settings: recombinant CYP2C19, luciferin-H EGE luminescence; series mostly up to 57.1 µM; further: potency means the concentration at half of the fitted maximal effect; nearly all actives have a fitted effect of over 60% in size
# In short: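 Luminescence readout of luciferin formed from 10uM Luciferin-H EGE (KM level) by 5 nM CYP2C19 in 50mM KPO4. 60 min NADPH-driven reaction at 37C after 10 min compound preincubation; data scaled to 57uM ketoconazole inhibition.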
# [19] = biological target: Dual specificity protein kinase CLK4 (Homo sapiens) (UniProt Q9HAZ1); assay: qHTS Assay for Inhibitors of CDC-like Kinase 4 (ADP-FP Assay) (AID 1795); settings: Transcreener ADP fluorescence polarization; series mostly up to 50 µM; further: nearly all actives have a fitted effect of over 60% in size; further: potency means the concentration at half of the fitted maximal effect
# In short: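 Inhibition of ADP formation by 6.25 nM Clk4 is measured using 1 uM ATP and 100 uM RS repeat peptide over one hour. Produced ADP displaces a fluorescent tracer from antibody, lowering polarization.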
# Glucocorticoid receptor (Homo sapiens), sequence (P04150 whole entry, looked up, the tested form may be a part): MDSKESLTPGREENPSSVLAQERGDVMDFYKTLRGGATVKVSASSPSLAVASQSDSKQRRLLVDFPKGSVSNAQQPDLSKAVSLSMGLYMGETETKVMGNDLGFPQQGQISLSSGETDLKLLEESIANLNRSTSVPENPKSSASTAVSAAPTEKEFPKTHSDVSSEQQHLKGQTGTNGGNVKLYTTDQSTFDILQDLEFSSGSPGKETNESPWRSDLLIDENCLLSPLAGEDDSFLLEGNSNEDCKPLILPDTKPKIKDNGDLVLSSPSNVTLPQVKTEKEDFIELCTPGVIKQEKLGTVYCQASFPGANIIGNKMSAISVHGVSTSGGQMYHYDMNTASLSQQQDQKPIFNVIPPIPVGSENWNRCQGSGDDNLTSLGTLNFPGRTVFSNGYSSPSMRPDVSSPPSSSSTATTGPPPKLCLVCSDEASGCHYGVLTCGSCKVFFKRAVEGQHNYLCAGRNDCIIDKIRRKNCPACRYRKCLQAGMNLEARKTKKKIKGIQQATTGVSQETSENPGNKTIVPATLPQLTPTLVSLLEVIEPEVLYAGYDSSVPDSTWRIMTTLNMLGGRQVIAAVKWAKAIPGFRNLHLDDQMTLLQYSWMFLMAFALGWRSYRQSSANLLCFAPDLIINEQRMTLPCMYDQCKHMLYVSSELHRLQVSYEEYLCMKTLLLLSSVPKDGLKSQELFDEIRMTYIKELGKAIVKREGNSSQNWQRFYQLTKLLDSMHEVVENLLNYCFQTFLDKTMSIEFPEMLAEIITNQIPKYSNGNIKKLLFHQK
# Cytochrome P450 2C19 (Homo sapiens), sequence (P33261 whole entry, looked up): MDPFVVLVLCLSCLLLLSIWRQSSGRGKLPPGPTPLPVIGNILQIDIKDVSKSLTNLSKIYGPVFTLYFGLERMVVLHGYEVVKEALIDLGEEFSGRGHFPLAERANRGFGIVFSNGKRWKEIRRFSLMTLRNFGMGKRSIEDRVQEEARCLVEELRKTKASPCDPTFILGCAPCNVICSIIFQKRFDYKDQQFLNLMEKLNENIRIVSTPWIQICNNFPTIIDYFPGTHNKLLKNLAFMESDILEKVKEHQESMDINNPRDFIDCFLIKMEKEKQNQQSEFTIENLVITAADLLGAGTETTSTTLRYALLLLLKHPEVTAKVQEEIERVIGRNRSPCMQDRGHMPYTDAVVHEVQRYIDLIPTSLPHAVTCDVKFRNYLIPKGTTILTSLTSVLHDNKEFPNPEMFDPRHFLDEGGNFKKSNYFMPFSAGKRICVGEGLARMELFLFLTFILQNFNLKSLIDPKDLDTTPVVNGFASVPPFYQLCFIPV
# Cytochrome P450 3A4 (Homo sapiens), sequence (P08684 whole entry, looked up): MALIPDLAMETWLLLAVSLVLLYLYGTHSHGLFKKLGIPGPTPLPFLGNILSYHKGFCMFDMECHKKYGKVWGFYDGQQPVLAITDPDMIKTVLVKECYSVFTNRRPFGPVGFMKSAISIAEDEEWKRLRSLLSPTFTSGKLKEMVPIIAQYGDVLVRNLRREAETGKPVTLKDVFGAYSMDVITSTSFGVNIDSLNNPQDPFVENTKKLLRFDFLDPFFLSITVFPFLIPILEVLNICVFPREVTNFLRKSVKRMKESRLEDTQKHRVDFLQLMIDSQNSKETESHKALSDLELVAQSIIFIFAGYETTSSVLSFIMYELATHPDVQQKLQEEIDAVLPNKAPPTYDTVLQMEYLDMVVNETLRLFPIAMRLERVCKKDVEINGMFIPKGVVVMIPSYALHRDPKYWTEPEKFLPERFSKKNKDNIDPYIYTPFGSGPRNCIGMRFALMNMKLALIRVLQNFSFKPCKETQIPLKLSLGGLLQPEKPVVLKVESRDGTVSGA
# Ubiquitin carboxyl-terminal hydrolase 1 (Homo sapiens), sequence (O94782 whole entry, looked up): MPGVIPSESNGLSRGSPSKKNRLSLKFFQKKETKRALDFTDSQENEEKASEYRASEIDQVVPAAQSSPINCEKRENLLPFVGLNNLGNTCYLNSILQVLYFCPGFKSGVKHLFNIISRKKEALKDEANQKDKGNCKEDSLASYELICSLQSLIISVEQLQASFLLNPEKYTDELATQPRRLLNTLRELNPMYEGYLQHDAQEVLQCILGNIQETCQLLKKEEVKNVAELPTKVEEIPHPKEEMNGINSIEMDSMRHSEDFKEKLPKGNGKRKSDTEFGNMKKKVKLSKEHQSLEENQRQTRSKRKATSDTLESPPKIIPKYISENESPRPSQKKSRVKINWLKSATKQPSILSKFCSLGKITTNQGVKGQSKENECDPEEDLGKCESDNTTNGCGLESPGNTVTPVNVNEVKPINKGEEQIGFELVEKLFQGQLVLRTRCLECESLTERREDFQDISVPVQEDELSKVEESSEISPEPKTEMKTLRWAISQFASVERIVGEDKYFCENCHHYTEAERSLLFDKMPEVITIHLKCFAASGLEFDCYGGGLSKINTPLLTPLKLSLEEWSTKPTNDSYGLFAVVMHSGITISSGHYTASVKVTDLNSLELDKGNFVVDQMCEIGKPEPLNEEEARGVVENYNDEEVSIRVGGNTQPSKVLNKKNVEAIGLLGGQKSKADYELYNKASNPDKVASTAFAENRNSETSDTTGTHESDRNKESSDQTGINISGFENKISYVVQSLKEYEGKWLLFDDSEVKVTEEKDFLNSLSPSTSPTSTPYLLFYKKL
# Lysosomal acid glucosylceramidase (Homo sapiens), sequence (P04062 whole entry, looked up): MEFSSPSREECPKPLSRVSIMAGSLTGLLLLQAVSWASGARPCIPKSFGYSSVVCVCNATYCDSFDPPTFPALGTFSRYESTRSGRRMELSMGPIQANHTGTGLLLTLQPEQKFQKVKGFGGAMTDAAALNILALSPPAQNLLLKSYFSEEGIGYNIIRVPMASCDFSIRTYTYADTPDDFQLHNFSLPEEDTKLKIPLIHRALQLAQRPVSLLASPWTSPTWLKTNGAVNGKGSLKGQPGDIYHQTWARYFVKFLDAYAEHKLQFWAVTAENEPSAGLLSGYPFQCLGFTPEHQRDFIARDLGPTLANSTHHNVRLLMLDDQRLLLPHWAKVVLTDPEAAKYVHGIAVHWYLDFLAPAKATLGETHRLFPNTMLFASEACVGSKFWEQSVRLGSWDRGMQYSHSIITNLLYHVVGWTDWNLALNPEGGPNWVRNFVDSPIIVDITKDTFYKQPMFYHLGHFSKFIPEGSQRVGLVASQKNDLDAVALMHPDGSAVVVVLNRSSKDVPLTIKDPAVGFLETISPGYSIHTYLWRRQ
# Dual specificity protein kinase CLK4 (Homo sapiens), sequence (Q9HAZ1 whole entry, looked up): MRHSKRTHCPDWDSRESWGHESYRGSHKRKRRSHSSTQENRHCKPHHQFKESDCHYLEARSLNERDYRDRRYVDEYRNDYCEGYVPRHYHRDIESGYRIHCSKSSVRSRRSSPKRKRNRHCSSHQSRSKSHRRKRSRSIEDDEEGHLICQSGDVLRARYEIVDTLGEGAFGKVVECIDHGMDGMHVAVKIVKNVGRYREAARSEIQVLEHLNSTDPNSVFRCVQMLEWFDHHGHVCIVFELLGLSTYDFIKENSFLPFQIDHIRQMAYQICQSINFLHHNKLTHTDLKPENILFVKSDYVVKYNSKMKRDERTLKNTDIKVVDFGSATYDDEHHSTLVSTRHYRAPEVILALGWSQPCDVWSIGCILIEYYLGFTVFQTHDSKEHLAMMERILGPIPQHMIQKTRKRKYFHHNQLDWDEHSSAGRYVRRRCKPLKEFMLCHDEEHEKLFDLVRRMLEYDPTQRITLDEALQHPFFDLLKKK
# Cytochrome P450 1A2 (Homo sapiens), sequence (P05177 whole entry, looked up): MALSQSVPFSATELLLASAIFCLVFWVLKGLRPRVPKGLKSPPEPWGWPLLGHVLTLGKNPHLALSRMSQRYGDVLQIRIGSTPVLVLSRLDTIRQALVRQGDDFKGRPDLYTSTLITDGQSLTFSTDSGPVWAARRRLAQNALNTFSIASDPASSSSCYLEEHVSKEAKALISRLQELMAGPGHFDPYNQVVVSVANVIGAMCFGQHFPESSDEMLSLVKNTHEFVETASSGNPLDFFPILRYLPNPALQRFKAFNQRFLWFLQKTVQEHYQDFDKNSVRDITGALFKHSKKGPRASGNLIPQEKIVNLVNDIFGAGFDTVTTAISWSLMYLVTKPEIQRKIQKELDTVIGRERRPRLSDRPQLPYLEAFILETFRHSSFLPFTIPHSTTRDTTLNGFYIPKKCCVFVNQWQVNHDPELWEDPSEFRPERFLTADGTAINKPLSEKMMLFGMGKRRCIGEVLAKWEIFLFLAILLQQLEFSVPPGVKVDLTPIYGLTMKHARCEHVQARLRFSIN
# Cytochrome P450 2D6 (Homo sapiens), sequence (P10635 whole entry, looked up): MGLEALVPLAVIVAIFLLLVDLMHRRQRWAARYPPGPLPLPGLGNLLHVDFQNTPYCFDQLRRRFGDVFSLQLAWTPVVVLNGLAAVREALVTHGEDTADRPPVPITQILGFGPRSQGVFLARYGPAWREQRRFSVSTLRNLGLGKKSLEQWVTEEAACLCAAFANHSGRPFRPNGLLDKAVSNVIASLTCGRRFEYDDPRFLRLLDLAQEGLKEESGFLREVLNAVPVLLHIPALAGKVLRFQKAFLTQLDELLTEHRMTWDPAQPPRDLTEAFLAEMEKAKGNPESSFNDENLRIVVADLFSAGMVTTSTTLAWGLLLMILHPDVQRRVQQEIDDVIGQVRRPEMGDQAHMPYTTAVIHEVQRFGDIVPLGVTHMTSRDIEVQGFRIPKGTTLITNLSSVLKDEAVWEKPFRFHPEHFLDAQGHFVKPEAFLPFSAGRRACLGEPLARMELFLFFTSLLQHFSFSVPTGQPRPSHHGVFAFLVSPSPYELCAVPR
SMILES,Potency [1] [µM],"activity change, negative = inhibition [2] [%]",Potency [3],"activity, negative = inhibition [4] [%]",Potency [5] [µM],Potency [6] [µM],Potency [7],Potency [8],Potency [9],Potency [10],outcome [11],"activity change, negative = inhibition [12] [%]",Potency [13],"activity change, negative = inhibition [14]",activation [15] [%],Potency [16],Potency [17],Potency [18],Potency [19]
COc1cccc(-c2nc(N(C)Cc3ccco3)c3ccccc3n2)c1,> 11.4,-7.73,0.316 µM (active),-9.79,> 46,> 46,inactive,inactive,5.01 µM (active),12.6 µM (active),inactive,–,–,–,–,–,–,–,–
CS(=O)(=O)Nc1cccc(-c2cc(Nc3ccccc3)ncn2)c1,> 11.4,-27.9,0.398 µM (active),3.87,> 46,> 46,inactive,inactive,–,35.5 µM (active),inactive,10.9,inactive,56.3% [at 2.29 µM],-13.8,inactive,–,–,–
Cc1noc(C)c1-c1nc(NC2CC2)c2ccccc2n1,> 11.4,13.4,–,7.05,> 46,> 46,inactive,–,–,14.1 µM (active),inactive,-6.72,inactive,–,–,inactive,–,–,–
Fc1ccc(Nc2ccnc(-c3ccc4c(c3)OCO4)n2)cc1,> 11.4,8.72,0.631 µM (active),-6.41,> 46,> 46,inactive,inactive,–,–,inactive,-0.562,–,–,–,–,2 µM (active),2 µM (active),inactive
Cc1cnc(CNc2ccnc(-c3cccc(NS(C)(=O)=O)c3)n2)cn1,> 11.4,-6.82,20 µM (active),4.11,> 46,> 46,inactive,inactive,–,–,inactive,13.5,inactive,–,–,inactive,–,–,inactive
COc1ccc(-c2nc3cnc(N4CCOCC4)nc3n(Cc3cccs3)c2=O)cc1,> 11.4,12.3,2.51 µM (active),–,> 9.22,> 46,inactive,–,–,–,inactive,-2.31,1.58 µM (active),–,–,inactive,–,–,inactive
c1cncc(CNc2cc(-c3ccoc3)ncn2)c1,> 11.4,0.0422,3.16 µM (active),11.8,> 46,> 46,inactive,inactive,–,–,inactive,–,inactive,–,0.531,inactive,–,–,inactive
c1csc(CNc2nc(-c3ccoc3)nc3ccccc23)c1,> 11.4,-9.82,0.316 µM (active),-7.57,–,> 46,inactive,inactive,3.98 µM (active),–,inactive,-8.44,–,–,–,–,7.94 µM (active),–,11.2 µM (active)
CN(Cc1ccco1)c1ncncc1-c1ccc2c(c1)OCO2,> 11.4,1.93,0.2 µM (active),-2.55,> 46,> 46,inactive,inactive,1.26 µM (active),–,inactive,–,–,–,–,inactive,1.26 µM (active),0.126 µM (active),inactive
COc1ccccc1-c1cncnc1NCc1cccs1,> 11.4,0.247,3.16 µM (active),-6.68,> 46,> 46,inactive,inactive,–,–,inactive,-3.21,–,–,–,inactive,0.398 µM (active),2 µM (active),inactive
Cc1ccccc1-c1cc(N(C)Cc2ccco2)ncn1,> 11.4,7.17,3.98 µM (active),8.71,> 46,> 46,inactive,–,–,–,inactive,-15.6,inactive,–,–,inactive,–,6.31 µM (active),inactive
O=c1c(-c2cccs2)nc2cncnc2n1-c1ccccc1,> 11.4,-11.2,12.6 µM (active),-0.182,> 9.22,> 46,inactive,inactive,–,–,inactive,-9.03,–,–,–,inactive,–,6.31 µM (active),inactive
COc1cccc(Cn2c(=O)c(-c3cccc(C#N)c3)nc3cnc(OC)nc32)c1,> 11.4,-6.86,10 µM (active),-4.38,> 9.22,> 46,inactive,inactive,–,–,inactive,-8.15,–,–,–,inactive,3.16 µM (active),–,inactive
